Laboratory results as given in PubChem BioAssay.
The source made the active and inactive calls.

Experiments:
[1] = tested on: PRMT1 (protein arginine N-methyltransferase 1); assay: PRMT1 binders on small-molecule microarrays, primary screen, biochemical, small-molecule microarray, 635 nm fluorescence (AID 1088); conditions: small-molecule microarray binding, higher = more signal;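 also: binding of Prmt1 protein to compounds spotted on small-molecule microarray slides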
[2] = yeast growth modulation, basal conditions, primary screen, YJM789 clinical isolate, OD600, 24 h (AID 1089);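 also: growth of clinical yeast isolate S. cerevisiae YJM 789 seeded 1000 cells per well; test concentration not given here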; conditions: S. cerevisiae YJM789 growth, higher = more signal, called active from +8 up or from −8 down
[3] = fission yeast growth modulation, primary screen, strain 972, OD600, 24 h, no modulator (AID 1090);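 also: basal condition with compound alone and no growth modifier present; test concentration not given here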; conditions: S. pombe 972 growth, higher = more signal, called active from +8 up or from −8 down
[4] = S. cerevisiae growth modulation with rapamycin, primary screen, strain BY4716, OD600, 96 h (AID 1091); conditions: higher = more signal, called active from +8 up or from −8 down; also: test concentration not given here
[5] = molecular target: Torsin-1A-interacting protein 2 (Homo sapiens) (UniProt Q8NFQ8); assay: LULL1 binders on small-molecule microarray, primary screen, cell lysate, human LULL1 lysate, 635/667 nm fluorescence (AID 1092); conditions: hLULL1 lysate binding, 635 nm fluorescence, higher = more signal;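 also: probe is lysate of COS7 cells overexpressing human LULL1; score merges per-feature 667 nm fluorescence with signal-to-noise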
Chain of Torsin-1A-interacting protein 2 (Homo sapiens) (Q8NFQ8 whole entry, looked up): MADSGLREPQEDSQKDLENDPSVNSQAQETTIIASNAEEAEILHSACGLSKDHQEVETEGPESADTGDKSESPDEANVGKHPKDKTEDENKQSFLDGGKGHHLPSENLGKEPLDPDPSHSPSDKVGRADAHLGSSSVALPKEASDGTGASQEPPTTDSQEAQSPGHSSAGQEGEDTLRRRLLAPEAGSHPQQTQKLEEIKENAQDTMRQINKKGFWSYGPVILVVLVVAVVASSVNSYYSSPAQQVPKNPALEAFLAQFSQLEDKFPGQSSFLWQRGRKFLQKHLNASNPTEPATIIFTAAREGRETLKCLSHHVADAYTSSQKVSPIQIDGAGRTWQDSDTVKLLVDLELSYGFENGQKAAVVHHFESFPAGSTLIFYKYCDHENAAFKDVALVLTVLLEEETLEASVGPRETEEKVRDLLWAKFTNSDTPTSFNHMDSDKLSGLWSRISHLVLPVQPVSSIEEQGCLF

[6] = E. coli growth modulation, two-sided OD650, primary screen, E. coli filamentation project, strain DRC41, 24 h (AID 1093); conditions: OD650, 24 h, higher = more signal, called active from +8 up or from −8 down;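 also: MC1000 strain lacking acrAB efflux and sulA so SOS filamentation is blocked; test concentration not given here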
[7] = small-molecule microarray binders of probe aLefty2, primary screen, biochemical, biotinylated probe, 635/667 nm fluorescence (AID 1094); conditions: higher = more signal;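 also: score merges spot fluorescence near 667 nm with spot signal-to-noise ratio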
[8] = tested on: Noggin (protein binding on small-molecule microarray); assay: Noggin binders on small-molecule microarray, primary screen, biochemical, 635/667 nm fluorescence (AID 1095); conditions: 635 nm fluorescence, higher = more signal;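 also: score merges 667 nm feature fluorescence with signal to noise over triplicate slides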
[9] = molecular target: Neurogenic locus notch homolog protein 3 (Homo sapiens) (UniProt Q9UM47); assay: NOTCH3 binders on small-molecule microarray, primary screen, biochemical, 635/667 nm fluorescence (AID 1096); conditions: NOTCH3 binding, 635 nm fluorescence, higher = more signal
Chain of Neurogenic locus notch homolog protein 3 (Homo sapiens) (Q9UM47 whole entry, looked up): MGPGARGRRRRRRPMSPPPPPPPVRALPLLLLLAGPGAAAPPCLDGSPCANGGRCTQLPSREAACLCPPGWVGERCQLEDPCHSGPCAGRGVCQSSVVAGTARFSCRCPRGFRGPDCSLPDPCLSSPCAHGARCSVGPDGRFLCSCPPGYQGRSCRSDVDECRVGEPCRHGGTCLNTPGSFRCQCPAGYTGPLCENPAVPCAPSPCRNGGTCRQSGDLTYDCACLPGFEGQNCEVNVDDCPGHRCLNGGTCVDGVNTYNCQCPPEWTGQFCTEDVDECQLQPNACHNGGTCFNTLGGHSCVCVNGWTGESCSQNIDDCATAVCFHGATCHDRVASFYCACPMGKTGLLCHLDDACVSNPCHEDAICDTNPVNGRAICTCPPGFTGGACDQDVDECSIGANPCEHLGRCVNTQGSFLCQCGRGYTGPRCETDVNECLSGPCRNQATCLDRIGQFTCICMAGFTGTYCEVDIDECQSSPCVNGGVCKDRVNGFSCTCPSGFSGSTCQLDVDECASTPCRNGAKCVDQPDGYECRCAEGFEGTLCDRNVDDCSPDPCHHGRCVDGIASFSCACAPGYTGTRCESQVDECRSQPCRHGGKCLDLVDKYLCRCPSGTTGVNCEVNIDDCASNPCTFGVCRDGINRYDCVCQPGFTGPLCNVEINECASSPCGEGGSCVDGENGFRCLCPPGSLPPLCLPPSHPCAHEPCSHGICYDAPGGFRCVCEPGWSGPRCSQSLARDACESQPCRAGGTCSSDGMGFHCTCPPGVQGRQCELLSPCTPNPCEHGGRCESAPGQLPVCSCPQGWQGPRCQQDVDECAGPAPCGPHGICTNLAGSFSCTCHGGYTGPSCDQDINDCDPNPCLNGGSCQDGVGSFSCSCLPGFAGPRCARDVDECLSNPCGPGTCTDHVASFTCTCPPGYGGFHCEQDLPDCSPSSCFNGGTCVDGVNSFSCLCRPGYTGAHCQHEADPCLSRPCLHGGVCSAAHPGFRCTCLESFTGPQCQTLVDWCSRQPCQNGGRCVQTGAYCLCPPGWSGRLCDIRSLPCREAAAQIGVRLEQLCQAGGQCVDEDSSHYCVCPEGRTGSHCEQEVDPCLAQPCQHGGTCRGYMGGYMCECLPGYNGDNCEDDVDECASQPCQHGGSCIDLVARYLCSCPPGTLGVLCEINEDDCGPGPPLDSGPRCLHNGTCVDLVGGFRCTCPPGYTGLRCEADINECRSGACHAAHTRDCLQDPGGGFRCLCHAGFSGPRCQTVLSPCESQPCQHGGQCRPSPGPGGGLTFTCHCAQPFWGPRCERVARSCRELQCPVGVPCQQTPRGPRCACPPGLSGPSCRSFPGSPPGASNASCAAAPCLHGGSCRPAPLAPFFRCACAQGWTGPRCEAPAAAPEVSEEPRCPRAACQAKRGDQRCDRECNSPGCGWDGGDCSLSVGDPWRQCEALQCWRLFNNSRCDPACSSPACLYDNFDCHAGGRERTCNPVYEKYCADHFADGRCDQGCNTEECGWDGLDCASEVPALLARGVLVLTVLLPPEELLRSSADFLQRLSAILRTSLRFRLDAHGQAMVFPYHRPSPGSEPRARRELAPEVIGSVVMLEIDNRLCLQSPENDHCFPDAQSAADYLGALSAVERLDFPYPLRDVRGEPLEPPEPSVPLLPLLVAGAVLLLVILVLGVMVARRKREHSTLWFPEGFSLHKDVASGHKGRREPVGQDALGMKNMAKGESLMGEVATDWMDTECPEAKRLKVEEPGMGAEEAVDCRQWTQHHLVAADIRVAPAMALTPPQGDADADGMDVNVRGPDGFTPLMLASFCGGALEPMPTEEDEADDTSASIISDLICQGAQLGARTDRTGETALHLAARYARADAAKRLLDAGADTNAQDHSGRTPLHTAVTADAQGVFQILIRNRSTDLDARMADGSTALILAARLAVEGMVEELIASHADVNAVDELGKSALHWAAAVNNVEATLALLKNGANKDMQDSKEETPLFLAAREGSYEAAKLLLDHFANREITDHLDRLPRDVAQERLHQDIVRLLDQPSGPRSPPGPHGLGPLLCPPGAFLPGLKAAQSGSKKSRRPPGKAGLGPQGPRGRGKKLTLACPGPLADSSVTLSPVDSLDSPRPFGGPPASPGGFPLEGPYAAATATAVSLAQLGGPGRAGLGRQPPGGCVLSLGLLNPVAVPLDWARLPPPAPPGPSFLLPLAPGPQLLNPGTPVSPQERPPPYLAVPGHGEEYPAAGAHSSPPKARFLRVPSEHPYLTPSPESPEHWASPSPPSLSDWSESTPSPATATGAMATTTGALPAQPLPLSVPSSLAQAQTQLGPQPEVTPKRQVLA

[10] = small-molecule microarray binders of probe aEGFR, primary screen, biochemical, biotinylated probe, 635/667 nm fluorescence (AID 1097); conditions: higher = more signal;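 also: probe is a biotinylated anti-EGFR antibody binding compounds printed on slides; score combines fluorescence near 667 nm and signal to noise of each spot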

SMILES	composite z-score [1]	z-score [2]	z-score [3]	z-score [4]	composite z-score [5]	z-score [6]	composite z-score [7]	composite z-score [8]	composite z-score [9]	composite z-score [10]
C=CCOC(=O)[C@H]1[C@@H]2C(=O)O[C@@H](c3ccccc3)[C@@H](c3ccccc3)N2[C@@H](c2ccc(OCCOC(=O)[C@@H]3C[C@@H]4C(=O)N[C@@H](CC(C)C)C(=O)N4[C@@H]3c3ccc(O)cc3)cc2)[C@]12C(=O)Nc1ccccc12	1.53	0.963 (inactive)	1.32 (inactive)	4.11 (inactive)	3.2	0.703 (inactive)	0.115	1.49	1.1	0.0195
COC(=O)[C@@]1(CCS(=O)(=O)c2ccccc2)N=C(c2ccc(OCCCO)cc2)O[C@H]1c1ccccc1CN=[N+]=[N-]	1.38	0.265 (inactive)	1.18 (inactive)	34.4 (active)	3.01	0.706 (inactive)	0.0054	0.338	1	0.127
[N-]=[N+]=NCc1ccccc1C[C@]1(C(=O)N2CCCCC2)N=C(c2ccc(OCCCO)cc2)O[C@H]1c1ccccc1N=[N+]=[N-]	1.57	-0.912 (inactive)	-0.371 (inactive)	6.08 (inactive)	3.09	-0.442 (inactive)	0.202	-0.112	1.07	0.262
COc1ccc(C#Cc2ccc3c(c2)[C@]2(C(=O)N3)[C@H](C(=O)NC[C@H](O)c3ccccc3)[C@H]3C(=O)O[C@H](c4ccccc4)[C@H](c4ccccc4)N3[C@@H]2c2ccc(O)cc2)cc1	1.55	2.26 (inactive)	0.984 (inactive)	2.2 (inactive)	2.98	-0.0198 (inactive)	0.0078	0.904	0.729	0.0996
COCCOC(=O)N1C(=O)[C@@]2(c3cc(C#CCC(C(=O)OC)C(=O)OC)ccc31)[C@H](C(=O)Nc1nc3ccccc3s1)[C@H]1C(=O)O[C@H](c3ccccc3)[C@H](c3ccccc3)N1[C@@H]2c1ccccc1OCCO	1.56	2.48 (inactive)	2.08 (inactive)	3.23 (inactive)	2.78	0.374 (inactive)	-0.0171	0.133	1.11	0.0556
CCCC[C@@H]1C[C@H]1[C@@H](NC(=O)C(C)(C)C)c1ccc(C(F)(F)F)cc1	0.648	0.213 (inactive)	-2.71 (inactive)	0.329 (inactive)	0.918	-1.67 (inactive)	0.0823	-1.46	-0.434	-0.236
COC(=O)C(CC#Cc1ccc2c(c1)[C@]1(C(=O)N2)[C@H](C(=O)Nc2nc3ccccc3s2)[C@H]2C(=O)O[C@H](c3ccccc3)[C@H](c3ccccc3)N2[C@@H]1c1ccc(O)cc1)C(=O)OC	1.55	0.424 (inactive)	0.301 (inactive)	0.746 (inactive)	2.82	-1.05 (inactive)	-0.0258	0.709	1.03	0.221
COc1ccc(C#Cc2ccc3c(c2)[C@]2(C(=O)N3)[C@H](c3ccccc3OCCO)N3[C@H](c4ccccc4)[C@H](c4ccccc4)OC(=O)[C@H]3[C@@H]2C(=O)Nc2nc3ccccc3s2)cc1	1.54	2.95 (inactive)	1.47 (inactive)	0.871 (inactive)	1.95	0.0309 (inactive)	0	0.785	1.09	-0.0549
CC(C)NC(=O)[C@@]1(c2ccc([N+](=O)[O-])cc2)CC(=O)N(C2CCCCC2)[C@@H]1c1ccc(CO)cc1I	1.03	0.719 (inactive)	0.475 (inactive)	2.6 (inactive)	2.33	1.21 (inactive)	0.134	-0.941	-0.0996	-0.0185
[N-]=[N+]=NCc1ccccc1[C@@H]1OC(c2ccc(OCCCO)cc2)=N[C@]1(Cc1ccccc1)C(N)=O	1.48	-0.368 (inactive)	-2.27 (inactive)	-0.784 (inactive)	3.36	0.455 (inactive)	0.227	0.683	1.06	0.154
CCOC(=O)C1=C[C@@H](C(C)(C)C)N(S(=O)(=O)c2ccc(C)cc2)[C@H]1c1ccc(F)cc1	1.5	0.518 (inactive)	1.95 (inactive)	1.92 (inactive)	3.07	-1.02 (inactive)	-0.0341	0.989	1.07	-0.0004
C=C(CCCC)/C(=C/C[C@@H](OC(=O)c1ccncc1)c1ccc(OCCO)cc1)c1cc(C(=O)OC)ccc1OC	1.53	0.594 (inactive)	0.199 (inactive)	0.279 (inactive)	1.66	0.22 (inactive)	-0.166	0.874	0.975	-0.12
CC(C)c1ccc(NN2C(C(O)c3ccc(B(O)O)cc3)C=CC3C(=O)N(c4ccccc4)C(=O)C32)cc1 (stereo not given)	0.815	0.0686 (inactive)	-4.4 (inactive)	0.617 (inactive)	2.99	-0.41 (inactive)	0.413	-0.266	1.11	-0.0179
O=C1C[C@@](C(=O)NCC(F)(F)F)(c2ccc([N+](=O)[O-])cc2)[C@@H](c2ccc(CO)cc2I)N1C1CCCCC1	1.55	-0.732 (inactive)	0.294 (inactive)	1.16 (inactive)	2.52	-0.426 (inactive)	0.0524	0.572	1.09	0.0721
NCCCCCCNC(=O)[C@@H]1C[C@@H]2C(=O)NCC(=O)N2[C@@H]1c1ccc(O)cc1	1.56	0.0703 (inactive)	0.467 (inactive)	-0.129 (inactive)	1.01	1.1 (inactive)	-0.0324	1.58	1.07	-0.0409
COCCOC(=O)N1C(=O)[C@@]2(c3ccccc31)[C@H](c1ccc(O)cc1)N1[C@H](c3ccccc3)[C@H](c3ccccc3)OC(=O)[C@H]1[C@@H]2C(=O)Nc1nc2ccccc2s1	1.31	1.35 (inactive)	0.396 (inactive)	1.75 (inactive)	1.94	1.31 (inactive)	0.201	0.734	1.09	0.0432
O=C1C2C=CC(C(O)Cc3ccccc3)N(n3cnnc3)C2C(=O)N1Cc1ccccc1 (stereo not given)	0.411	-0.112 (inactive)	0.116 (inactive)	0.343 (inactive)	2.93	-1.25 (inactive)	0.0906	-0.785	0.153	-0.0592
C[C@@]1([C@@H](NC(=O)c2ccc(-c3ccccc3)cc2)c2ccc(Cl)cc2)C[C@H]1C1CCCCC1	0.497	0.823 (inactive)	-3.48 (inactive)	1.6 (inactive)	2.54	-0.586 (inactive)	0.101	0.118	0.73	0.302
O=C1c2ccccc2[C@](Cc2ccccc2I)(C(=O)NCCN2CCOCC2)[C@H](c2ccc(CO)cc2)N1Cc1ccccc1Cl	1.55	-0.747 (inactive)	-0.0063 (inactive)	-1.04 (inactive)	2.45	-0.116 (inactive)	0.225	0.72	1.12	0.0523
C=C(/C(=C/C[C@H](OC(C)=O)c1ccccc1OCCO)c1cnc2ccccc2c1)C(C)C	0.491	0.0556 (inactive)	-0.0759 (inactive)	1.11 (inactive)	1.85	-0.0733 (inactive)	-0.0251	1.24	0.909	-0.044
COc1ccc([Si](C)(C)[C@@H]2[C@@H](CC(=O)N3CCC[C@H]3CO)O[C@]3(C(=O)N(c4ccccc4)c4ccccc43)[C@H]2C)cc1	1.54	-1.57 (inactive)	-0.589 (inactive)	-1.79 (inactive)	2.37	2.79 (inactive)	-0.256	0.999	1.03	0.0436
COC(=O)[C@@]1(Cc2ccc(OC)cc2)[C@H]2c3cc(C(=O)N(C)C)n(Cc4ccccn4)c3C[C@H]2CN1C(=O)c1ccccc1	-1.12	0.0106 (inactive)	0.785 (inactive)	0.144 (inactive)	3.08	-0.621 (inactive)	0.282	-1.12	0.0171	-0.0355
C=CC1(C(=O)OC)CC=C(C(=O)OC)CC1 (stereo not given)	0.911	-1.64 (inactive)	0.358 (inactive)	-0.624 (inactive)	0.531	-0.487 (inactive)	-0.0449	0.533	0.57	0.0413
COc1ccc(CCNC(=O)[C@@]2(Sc3ccc(C)cc3)CC(=O)N(C(C)C)[C@@H]2c2ccc(CO)cc2I)cc1	0.163	-0.971 (inactive)	-0.693 (inactive)	0.706 (inactive)	0.468	-0.236 (inactive)	-0.183	-0.778	-0.343	-0.189
CC(C)[Si](C#Cc1ccc(Oc2ccccc2)cc1)(O[Si](C#Cc1ccc(Oc2ccccc2)cc1)(C(C)C)C(C)C)C(C)C	0.578	1.8 (inactive)	0.267 (inactive)	4.06 (inactive)	0.981	1.06 (inactive)	-0.192	0.267	-0.0319	0.0746
C=C(COC)/C(=C/C[C@@H](OC(C)=O)c1ccc(OCCO)cc1)c1cnc2ccccc2c1	1.19	-0.938 (inactive)	-1.5 (inactive)	-1.05 (inactive)	0.014	2.33 (inactive)	-0.0998	1.89	1.08	-0.067
COc1cc2c(cc1OC)CN(C(=O)[C@H]1[C@@H]3C(=O)O[C@@H](c4ccccc4)[C@@H](c4ccccc4)N3[C@@H](c3ccc(O)cc3)[C@]13C(=O)Nc1ccccc13)CC2	1.27	1.16 (inactive)	0.536 (inactive)	1.74 (inactive)	2.32	-0.204 (inactive)	-0.139	0.0366	0.518	-0.191
C=C[C@H](C)[C@@H](OC(=O)Nc1ccc(OC)cc1)c1ccc(O)c2ccccc12	0.0444	-24.6 (active)	-20.8 (active)	-3.58 (inactive)	1.63	0.431 (inactive)	-0.266	0.823	0.0291	-0.275
